{"source": "the supplement of paper PMC8728848", "binders": {"B1": {"name": "OS9 (Arabidopsis thaliana) (protein)", "chain": "MRGSHHHHHHGMASMTGGQQMGRDLYDDDDKSRLQIFPAHLVGTFSRNNREPKYKIEFLPEDSPFHPGDNLESMVMLDKHGNRFLCYLPKEEKATSGWTSSQQNISTVMMETQQLVKLKTPDELLQPLSEKCLFRQEGWWSYEFCHQKYVRQLHVEDENKIVQEFFLGTFDPEATAAFNQTVSDASTDASQRYHSHVYTNGTTCDLTGSPAEVEVRFVCAETRAMVTSITELSTCKYALTVQCPTLCKHPLFQLEKPVSHTIHCNAIPVEEDATRNKEEQAVDESPKMIADS"}}, "experiment_in_all_cases": "glycan array binding signal (z-score within array); higher = stronger binding", "details_in_all_cases": "glycan notation: IUPAC condensed, linker removed; mutation: R201A", "key": {"Fuc(a1-2)Gal": {"target": "Fuc(a1-2)Gal", "how_it_was_run": "(§1)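 The binding signal is a Z-score computed within each array and averaged over linkers. Arrays of the same protein sequence at different concentrations or buffers were also averaged together. Data originate from 3228 arrays in the Consortium for Functional Glycomics database, kept only where the protein sequence was available.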"}, "[1]": {"target": "Fuc(a1-2)Gal(b1-3)GalNAc(b1-3)Gal(a1-4)Gal(b1-4)Glc", "how_it_was_run": "as §1"}, "[2]": {"target": "Fuc(a1-2)Gal(b1-3)GalNAc(b1-4)[Neu5Ac(a2-3)]Gal(b1-4)Glc", "how_it_was_run": "as §1"}, "Fuc(a1-2)Gal(b1-4)Glc": {"target": "Fuc(a1-2)Gal(b1-4)Glc", "how_it_was_run": "as §1"}, "[3]": {"target": "Fuc(a1-2)[Gal(a1-3)]Gal(b1-3)GlcNAc", "how_it_was_run": "as §1"}, "[4]": {"target": "Fuc(a1-2)[Gal(a1-3)]Gal(b1-4)GlcNAc(b1-2)Man(a1-3)[Fuc(a1-2)[Gal(a1-3)]Gal(b1-4)GlcNAc(b1-2)Man(a1-6)]Man(b1-4)GlcNAc(b1-4)GlcNAc", "how_it_was_run": "as §1"}, "[5]": {"target": "Fuc(a1-2)[Gal(a1-3)]Gal(b1-4)GlcNAc(b1-3)[Fuc(a1-2)[Gal(a1-3)]Gal(b1-4)GlcNAc(b1-6)]GalNAc", "how_it_was_run": "as §1"}, "[6]": {"target": "Fuc(a1-2)[Gal(a1-3)]Gal(b1-4)GlcNAc(b1-6)GalNAc", "how_it_was_run": "as §1"}, "[7]": {"target": "Fuc(a1-2)[GalNAc(a1-3)]Gal(b1-4)GlcNAc(b1-2)Man(a1-3)[Fuc(a1-2)[GalNAc(a1-3)]Gal(b1-4)GlcNAc(b1-2)Man(a1-6)]Man(b1-4)GlcNAc(b1-4)[Fuc(a1-6)]GlcNAc", "how_it_was_run": "as §1"}, "[8]": {"target": "Fuc(a1-2)[GalNAc(a1-3)]Gal(b1-4)GlcNAc(b1-3)Gal(b1-4)GlcNAc(b1-3)Gal(b1-4)GlcNAc", "how_it_was_run": "as §1"}, "[9]": {"target": "Fuc(a1-3)[Gal(b1-4)]GlcNAc(b1-2)Man(a1-3)[Fuc(a1-3)[Gal(b1-4)]GlcNAc(b1-2)Man(a1-6)]Man(b1-4)GlcNAc(b1-4)[Fuc(a1-6)]GlcNAc", "how_it_was_run": "as §1"}, "[10]": {"target": "Fuc(a1-3)[Gal3S(b1-4)]GlcNAc", "how_it_was_run": "as §1"}, "Fuc(a1-4)GlcNAc": {"target": "Fuc(a1-4)GlcNAc", "how_it_was_run": "as §1"}, "Gal(a1-3)Gal(b1-4)GlcNAc": {"target": "Gal(a1-3)Gal(b1-4)GlcNAc", "how_it_was_run": "as §1"}, "[11]": {"target": "Gal(a1-3)Gal(b1-4)[Fuc(a1-3)]GlcNAc(b1-2)Man(a1-3)[Gal(a1-3)Gal(b1-4)[Fuc(a1-3)]GlcNAc(b1-2)Man(a1-6)]Man(b1-4)GlcNAc(b1-4)GlcNAc", "how_it_was_run": "as §1"}, "[12]": {"target": "Gal(a1-4)Gal(b1-4)GlcNAc(b1-3)Gal(b1-4)Glc", "how_it_was_run": "as §1"}, "[13]": {"target": "Gal(b1-3)GlcNAc(b1-2)Man(a1-3)[Gal(b1-3)GlcNAc(b1-2)Man(a1-6)]Man(b1-4)GlcNAc(b1-4)[Fuc(a1-6)]GlcNAc", "how_it_was_run": "as §1"}, "[14]": {"target": "Gal(b1-3)GlcNAc(b1-2)Man(a1-3)[GlcNAc(b1-4)][Gal(b1-3)GlcNAc(b1-2)Man(a1-6)]Man(b1-4)GlcNAc(b1-4)GlcNAc", "how_it_was_run": "as §1"}, "[15]": {"target": "Gal(b1-4)GlcNAc(b1-3)Gal(b1-3)GalNAc", "how_it_was_run": "as §1"}, "[16]": {"target": "Gal(b1-4)GlcNAc(b1-3)Gal(b1-4)Glc", "how_it_was_run": "as §1"}, "[17]": {"target": "Gal(b1-4)GlcNAc(b1-3)Gal(b1-4)GlcNAc(b1-3)Gal(b1-4)GlcNAc(b1-3)Gal(b1-4)GlcNAc(b1-3)Gal(b1-4)GlcNAc(b1-2)Man(a1-3)[Gal(b1-4)GlcNAc(b1-3)Gal(b1-4)GlcNAc(b1-3)Gal(b1-4)GlcNAc(b1-3)Gal(b1-4)GlcNAc(b1-3)Gal(b1-4)GlcNAc(b1-2)Man(a1-6)]Man(b1-4)GlcNAc(b1-4)GlcNAc", "how_it_was_run": "as §1"}, "[18]": {"target": "Gal(b1-4)GlcNAc(b1-3)Gal(b1-4)GlcNAc(b1-3)Gal(b1-4)GlcNAc(b1-3)Gal(b1-4)GlcNAc(b1-3)Gal(b1-4)GlcNAc(b1-3)Gal(b1-4)GlcNAc(b1-2)Man(a1-3)[Gal(b1-4)GlcNAc(b1-3)Gal(b1-4)GlcNAc(b1-3)Gal(b1-4)GlcNAc(b1-3)Gal(b1-4)GlcNAc(b1-3)Gal(b1-4)GlcNAc(b1-3)Gal(b1-4)GlcNAc(b1-2)Man(a1-6)]Man(b1-4)GlcNAc(b1-4)GlcNAc", "how_it_was_run": "as §1"}, "Gal3S6S(b1-4)GlcNAc6S": {"target": "Gal3S6S(b1-4)GlcNAc6S", "how_it_was_run": "as §1"}, "Gal6P(b1-4)GlcNAc": {"target": "Gal6P(b1-4)GlcNAc", "how_it_was_run": "as §1"}, "GalNAc(a1-3)Gal": {"target": "GalNAc(a1-3)Gal", "how_it_was_run": "as §1"}, "[19]": {"target": "GalNAc(b1-3)Gal(a1-4)Gal(b1-4)GlcNAc", "how_it_was_run": "as §1"}}, "note": "Shown is part of a subset that was picked to be rich in the strongest signals."}
{"binder": "B1", "values": [{"measurement": "glycan array binding signal (z-score)", "setting": "Fuc(a1-2)Gal", "result": 0.581}, {"measurement": "glycan array binding signal (z-score)", "setting": "[1]", "result": -0.131}, {"measurement": "glycan array binding signal (z-score)", "setting": "[2]", "result": -0.246}, {"measurement": "glycan array binding signal (z-score)", "setting": "Fuc(a1-2)Gal(b1-4)Glc", "result": -0.732}, {"measurement": "glycan array binding signal (z-score)", "setting": "[3]", "result": -0.124}, {"measurement": "glycan array binding signal (z-score)", "setting": "[4]", "result": -0.237}, {"measurement": "glycan array binding signal (z-score)", "setting": "[5]", "result": 1.25}, {"measurement": "glycan array binding signal (z-score)", "setting": "[6]", "result": -0.223}, {"measurement": "glycan array binding signal (z-score)", "setting": "[7]", "result": -0.739}, {"measurement": "glycan array binding signal (z-score)", "setting": "[8]", "result": 2.49}, {"measurement": "glycan array binding signal (z-score)", "setting": "[9]", "result": 3.48}, {"measurement": "glycan array binding signal (z-score)", "setting": "[10]", "result": 0.043}, {"measurement": "glycan array binding signal (z-score)", "setting": "Fuc(a1-4)GlcNAc", "result": 2.18}, {"measurement": "glycan array binding signal (z-score)", "setting": "Gal(a1-3)Gal(b1-4)GlcNAc", "result": -0.929}, {"measurement": "glycan array binding signal (z-score)", "setting": "[11]", "result": 0.205}, {"measurement": "glycan array binding signal (z-score)", "setting": "[12]", "result": -0.456}, {"measurement": "glycan array binding signal (z-score)", "setting": "[13]", "result": -0.307}, {"measurement": "glycan array binding signal (z-score)", "setting": "[14]", "result": -0.686}, {"measurement": "glycan array binding signal (z-score)", "setting": "[15]", "result": -0.513}, {"measurement": "glycan array binding signal (z-score)", "setting": "[16]", "result": -0.35}, {"measurement": "glycan array binding signal (z-score)", "setting": "[17]", "result": -0.257}, {"measurement": "glycan array binding signal (z-score)", "setting": "[18]", "result": 0.133}, {"measurement": "glycan array binding signal (z-score)", "setting": "Gal3S6S(b1-4)GlcNAc6S", "result": 3.98}, {"measurement": "glycan array binding signal (z-score)", "setting": "Gal6P(b1-4)GlcNAc", "result": -0.208}, {"measurement": "glycan array binding signal (z-score)", "setting": "GalNAc(a1-3)Gal", "result": 1.39}, {"measurement": "glycan array binding signal (z-score)", "setting": "[19]", "result": 2.17}]}
